# Test results taken from PubChem BioAssay (EPA / NIEHS).
# Activity calls are given as the source filed them. The calls were made as follows: active = hit-call score of the fitted dose curve at least 0.9, where 1 is the maximum; inactive = score below 0.9.
# Biological target: Paired box protein Pax-6 (Homo sapiens) (UniProt P26367)
# Assay: ATG_Pax6_CIS: Attagene CIS-FACTORIAL HepG2 Assay for human Paired Box 6 (PAX6) (AID 2282956)
# Settings: HepG2 CIS-FACTORIAL PAX6 reporter transcription, RNA readout; actives raise or lower the signal
# Description: ATG_CIS is a cell-based, multiplexed-readout assay that uses HepG2, a human liver cell line, with measurements taken at 24 hours after chemical dosing in a 24-well plate.ATG_Pax6_CIS is one of 52 assay component(s) measured or calculated from the ATG_CIS assay. It is designed to make measurements of mRNA induction, a form of inducible reporter, as detected with fluorescence intensity signals by Reverse transcription polymerase chain reaction (RT-PCR) and Capillary electrophoresis technology.Data from the assay component ATG_Pax6_CIS was analyzed into 1 assay endpoint. This assay endpoint, ATG_Pax6_CIS, was analyzed with bidirectional fitting relative to DMSO as the negative control and baseline of activity. Using a type of inducible reporter, measures of mRNA for gain or loss-of-signal activity can be used to understand the reporter gene at the transcription factor-level as they relate to the gene PAX6. Furthermore, this assay endpoint can be referred to as a primary readout, because this assay has produced multiple assay endpoints where this one serves a reporter gene function. To generalize the intended target to other relatable targets, this assay endpoint is annotated to the dna binding intended target family, where the subfamily is paired box protein.
# Human liver HepG2 cells are transiently transfected with multiple reporter transcription units (MRTUs) in 6-well plates using FuGene 6 reagent (Roche; 3 ml FuGene/1 mg DNA). The MRTU constructs are regulated by a cis-regulating element (promoter). […] A major difference between the CIS and TRANS system is that in CIS activities of endogenous TFs are measured, whereas the TRANS assay evaluates changes in activities of exogenous, chimeric NR-Gal4 proteins. […] At the end of 24 hour incubation, total RNA was isolated using TriZol reagent (Invitrogen). The isolated RNA is then reverse-transcribed using oligo(dT) primer and Mo-MLV reverse transcriptase (Invitrogen) with DNAse I (Ambion) treatment for 30 min. The one-tenth of the produced cDNA was amplified by PCR using Taq DNA polymerase (Invitrogen) and two reporter sequence-specific primers. The PCR products were fluorescently labeled by primer extension with 6-arboxyfluorescein (6-FAM) 5'-labeled reporter sequence-specific primer (2 min at 95 C, 20 s at 68 C and 10 min at 72 C) and these products were digested with 5U of HpaI (New England Biolabs) for 2h at 37 C. The fragments were purified using Qiaquick PCR columns (Qiagen), analyzed on an ABI 3130xL genetic analyzer (Applied Biosystems) with peak positions identified by using a set of X-rhodamine (ROX)-labeled MapMarker1000 molecular weight standards (BioVentures). The raw capillary electrophoresis data was processed using Attagraph software (Attagene).
# Chain of Paired box protein Pax-6 (Homo sapiens) (P26367 whole entry, looked up): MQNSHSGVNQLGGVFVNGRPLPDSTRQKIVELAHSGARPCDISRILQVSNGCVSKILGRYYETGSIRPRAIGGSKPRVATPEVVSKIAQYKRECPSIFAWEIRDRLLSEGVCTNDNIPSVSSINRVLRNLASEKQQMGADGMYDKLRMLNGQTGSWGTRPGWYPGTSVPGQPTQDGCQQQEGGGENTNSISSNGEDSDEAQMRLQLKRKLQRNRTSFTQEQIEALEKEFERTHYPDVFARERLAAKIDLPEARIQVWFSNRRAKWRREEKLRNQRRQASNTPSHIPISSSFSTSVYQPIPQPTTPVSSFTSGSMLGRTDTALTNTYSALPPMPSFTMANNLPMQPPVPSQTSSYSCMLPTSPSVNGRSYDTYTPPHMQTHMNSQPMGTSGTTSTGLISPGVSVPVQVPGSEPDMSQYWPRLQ
SMILES,outcome,AC50
Cc1ccc2n[nH]nc2c1,inactive,
CC1=CC(=O)NS(=O)(=O)O1,inactive,
O=C(OCc1ccccc1)C(=O)OCc1ccccc1,inactive,
CCCCNC(=O)NS(=O)(=O)c1ccc(C)cc1,inactive,
CCCCCCCCCOC(C)=O,inactive,
COc1c(Cl)c(Cl)c(Cl)c(Cl)c1Cl,inactive,
NC(=O)Nc1ccc(Cl)cc1,inactive,
C=COCCOCCOCCOC=C,inactive,
O=C(O)c1cccc(C(F)(F)F)c1,inactive,
CCCCCNCCCCC,inactive,
FC1(F)C(F)(F)C(F)(F)C2(F)C(F)(C1(F)F)C(F)(F)C(F)(F)C1(F)C(F)(F)C(F)(F)C(F)(F)C(F)(F)C12F (stereo not given),inactive,
CCCCCC(CO)CCC (stereo not given),inactive,
CC(C)(Oc1ccc(CCNC(=O)c2ccc(Cl)cc2)cc1)C(=O)O,inactive,
Nc1nc2ccc([N+](=O)[O-])cc2s1,inactive,
CCCC(=O)OCCC(C)CCC=C(C)C (stereo not given),inactive,
COc1ccc(Cl)cc1C,inactive,
NC(=O)c1ccccc1Cl,,65 µM (active)
O=c1[nH]nnc2ccccc12,inactive,
CC(=O)c1c(C)cc(C(C)(C)C)cc1C,inactive,
O=S(=O)(O)NC1CCCCC1,inactive,

SMILES,outcome,AC50
CCCCC(CC)COC(=O)/C=C\C(=O)OCC(CC)CCCC (stereo not given),inactive,
CCCCCCCCCCCCN(CCCCCCCCCCCC)CCCCCCCCCCCC,inactive,
Clc1nc(C(Cl)(Cl)Cl)c(Cl)c(Cl)c1Cl,inactive,
NC(=O)NC1NC(=O)NC1=O (stereo not given),inactive,
CC1(CO)CN(c2ccccc2)NC1=O (stereo not given),inactive,
CC(C)[C@@H]1CC[C@@H](C)CC1=O,inactive,
CC(C)(CO)[N+](=O)[O-],inactive,
O=C[C@H](O)[C@H](O)[C@H](O)CO,inactive,
NNc1nc(-c2ccc(N)cc2)cs1,inactive,
COC(=O)C1=C(C)NC(C)=C(C(=O)OCCN(C)Cc2ccccc2)C1c1cccc([N+](=O)[O-])c1 (stereo not given),,20.5 µM (active)
CO[Si](CCCn1c(=O)n(CCC[Si](OC)(OC)OC)c(=O)n(CCC[Si](OC)(OC)OC)c1=O)(OC)OC,inactive,
CC(=O)Nc1ccc(C)cc1C,inactive,
CCC(=O)OCCC(C)CCC=C(C)C (stereo not given),inactive,
O=c1oc(=O)c2cc3c(=O)oc(=O)c3cc12,inactive,
C=CC(C)(O)CCC=C(C)CCC=C(C)C (stereo not given),,134 µM (active)
O=Cc1ccc(Cl)c([N+](=O)[O-])c1,,91.2 µM (active)
Cc1ccc2sc3cccc(C)c3c2c1,inactive,
S=C(S)NCCNC(=S)S,inactive,
COc1cccc(OC)c1,inactive,
CC(c1cc2ccccc2s1)N(O)C(N)=O (stereo not given),inactive,
